Activity calls are given as the source filed them. The calls were made as follows: active = hit-call score of the fitted dose curve at least 0.9, where 1 is the maximum; inactive = score below 0.9.
read-out: UDP glucuronosyltransferase (UGT1A6), UGT1A6 (gene 54578); experiment: LTEA_HepaRG_UGT1A6: Life Technologies and Expression Analysis (LTEA) Assay for UDP glucuronosyltransferase (UGT1A6) using HepaRG (AID 2283539); conditions: mRNA level, 48 h; actives raise or lower the signal
Description: LTEA_HepaRG is a cell based, multiplexed-readout assay that uses HepaRG, a human liver cell line, with measurements taken at 48 hours after chemical dosing on a 96-well plate.LTEA_HepaRG_UGT1A6 is one of 102 assay component(s) measured in the LTEA HepaRG cell culture assay. It is a marker of NR mediated metabolism.Data from the assay component LTEA_HepaRG_UGT1A6 was analyzed into 1 endpoint. This assay endpoint, LTEA_HepaRG_UGT1A6, was analyzed with bidirectional fitting relative to DMSO as the negative control and baseline of activity. Using a type of inducible reporter, measures of mRNA induction for gain or loss-of-signal activity can be used to understand regulation of transcription factor activity. To generalize the intended target to other relatable targets, this assay endpoint is annotated to the transferase intended target family, where the subfamily is glucuronosyltransferase.
A total of 1060 chemcials from the ToxCast library were tested in eight-point concentration-response experiments. Cell culture and cytotoxicity assays were conducted at Thermo Fisher Scientific's Custom Services facility (Madison, WI). A single lot of human HepaRG cells (Thermo Fisher Scientific, Frederick, MD) was used for the cell culture experiments. 96-well format collagen type I coated plates of human HepaRG cells were prepared using established methods. Briefly, cryopreserved HepaRG cells were thawed, plated at a density of approximately 100,000 cells/well in HepaRG Thaw, Plate, and General Purpose media (HPRG770, Thermo Fisher Scientific), and incubated for 48 hours. 0.5% DMSO was selected as vehicle control to balance the requisite need of DMSO in HepaRG cultures to maintain differentiation (for example, baseline metabolism, proportions of hepatocytes vs. cholangiocytes), while enabling further hepatic receptor pathway activation (for example, PXR and CAR) in response to chemical exposure. 48 hours after plating, the culture medium was replaced with HepaRG Serum-Free Incudtion Media. Cells were exposed to each test chemical in duplicate and maintained in CO2 incubators for another 48 hours. Chemical plates were thawed to room temperature and 200x concentrations of treatment groups were prepared. 8-point conentration-reponse curves were made with the highest exposure at 100 uM, followed by half-log dilutions, all in 0.5% DMSO. Each test plate contained variouse controls, induction positive controls (1mM phenobarbital), cytotoxicity positive controls ([…] aflatoxin B1), vehicle controls (0.5% DMSO), and total lysis controls (0.5% DMSO). Cell morphology images were taken using an Essen IncuCyte FLR automated microscope, with six 96-well plates imaged in about 24 minutes. Images were captured and exported and JPEG files. Spent culture media was transfered to black-well plates for the LDH assay, and remaining media was sorted at -80 C for later use. Cells were treated with RLT buffer and frozen until shipped for gene expression analysis. Total RNA was isolated from the cell suspension in 75 uL of Buffer RLT (Qiagen, Germantown, MD 20874) by Quintiles/Expression Analysis (Durham, NC) using a custom isolation procedure. Total RNA from each plate well was transferred to a preamplification plate. Fluidigm's 96.96 Dynamic ArrayTM (Fluidigm, Amsterdam, the Netherlands) technology was used for gene expression analyses by quantitative reverse transcription polymerase chain reaction (qRT-PCR, performed by Quintiles/Expression Analysis, Durham, NC)89. Standard TaqManTM Assays (Applied Biosystems/ThermoFisher Scientific, Foster City, CA) were used to assess the expression of 93 genes selected based on their selectivity and sensitivity to important hepatic receptors known to be modulated by environmental chemicals; importance in human hepatocyte functionality; and hepatotoxicity. […]

SMILES | outcome | AC50
Cc1ccc(N(C)C)cc1 | inactive | 
CC(C)c1ccc(C(=O)N=C(N)N)cc1S(C)(=O)=O | inactive | 
CCCCc1ccc2c(n1)[C@@H](c1ccc(OC)cc1C[C@H](C)C(=O)O)[C@H](C(=O)O)[C@H]2c1ccc2c(c1)OCO2 | inactive | 
Cc1cccc(Nc2cc(Cl)nc(SCC(=O)O)n2)c1C | inactive | 
CC(=O)Oc1ccccc1C(=O)O | inactive | 
Nc1ccc2c(c1)C(=O)c1ccccc1C2=O | inactive | 
CCCCCCCCCCCCCCCC | inactive | 
CC1=C(/C=C/C(C)=C/C=C/C(C)=C/CO)C(C)(C)CCC1 | inactive | 
C1CCC(SSC2CCCCC2)CC1 | inactive | 
CCOC(=O)C(C)(C)Oc1ccc(Cl)cc1 | inactive | 
NCCO | inactive | 
O=c1[nH]cc(F)c(=O)[nH]1 | inactive | 
COc1ccc(S(=O)(=O)N2C(=O)[C@@](c3ccccc3OC)(N3C[C@H](O)C[C@H]3C(=O)N(C)C)c3cc(Cl)ccc32)c(OC)c1 |  | 79 µM (active)
Nc1ccccc1N |  | 75.8 µM (active)
CCNc1cccc(C)c1 | inactive | 
CC(=O)C(C)=CC1C(C)=CCCC1(C)C (stereo not given) | inactive | 
Cc1ccc2ncccc2c1 | inactive | 
C[C@]12C=CC(=O)C=C1CC[C@@H]1[C@@H]2C(=O)C[C@@]2(C)[C@H]1CC[C@]2(O)C(=O)CO | inactive | 
CC(=O)OCCOCCOCCOC(C)=O | inactive | 
C=CCOC(=O)c1ccccc1C(=O)OCC=C | inactive | 

SMILES | outcome | AC50
C=CCc1ccc(O)c(OC)c1 | inactive | 
O=C(OCCCCCOC(=O)c1ccccc1)c1ccccc1 | inactive | 
CCCCOC(=O)CCCCCCCCC(=O)OCCCC | inactive | 
c1cc(-c2ccncc2)ccn1 | inactive | 
CCCCCC(=O)O | inactive | 
CCCCCCCCCCCCCO | inactive | 
COC(=O)c1ccc(O)cc1 | inactive | 
CNC(=O)[C@H]1O[C@@H](n2cnc3c(NCc4cc(Cl)ccc4OCc4cc(C)no4)ncnc32)[C@H](O)[C@@H]1N | inactive | 
O=C(N[C@@H](Cc1ccccc1)[C@@H](O)C(=O)N1C[C@@H](O)[C@@H](O)C1)c1cc2cc(Cl)ccc2[nH]1 | inactive | 
COc1cc(-c2nc(NC(=O)c3cc4cc(C)cc(C)c4n3CC(=O)O)sc2CCC2CCCCC2)c(OC)cc1Cl |  | 7.34 µM (active)
CCCCCCOCCO | inactive | 
CCCc1cc(=O)[nH]c(=S)[nH]1 | inactive | 
CNCc1cc(F)ccc1Oc1ccc(Cl)c(Cl)c1 |  | 74 µM (active)
COc1ccc2c(c1)c(CC(=O)O)c(C)n2C(=O)c1ccc(Cl)cc1 | inactive | 
Cc1cc(=O)[nH]c(=S)[nH]1 | inactive | 
CCCCCCCCCCCCCCCCCC(=O)O | inactive | 
CCCCCCCC=O | inactive | 
FC(F)(F)C(F)(F)C(F)(F)C(F)(F)C(F)(F)C(F)(F)CCI | inactive | 
COc1cc(S(=O)(=O)O)c(C)cc1N=Nc1c(O)ccc2cc(S(=O)(=O)O)ccc12 | inactive | 
CCCCN(CCCC)CCCC | inactive | 
